Measurements reported in PubChem BioAssay (NCATS).
Results filed as inconclusive are left out. Activity calls are given as the source filed them. Unless noted, calls follow the shape of the dose curve; as a rule, active = well fitted curve in the direction sought with a large enough effect; inconclusive = small, poorly fitted or top-dose-only effect, or another doubt; inactive = no such curve, though single readings can be large; an effect the other way counts as inactive or inconclusive.

Legend:
[1] = qHTS to identify inhibitors of the type 1 interferon - major histocompatibility complex class I in skeletal muscle: primary screen against the NCATS Pharmaceutical Collection (AID 1347407);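 also: luminescence of HiBiT knocked into endogenous HLA-B as interferon-induced MHC class I level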
Outline: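 Immortalized human myoblasts (C25cl48) with HiBiT knocked into endogenous HLA-B*08:01 were stimulated with 4 ng/ml IFN-beta and treated with compounds (8-point, 1:5, top 46 uM final) for 24 h at 37 C; HiBiT lytic luminescence read.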

[2] = biological target: Protein phosphatase 1D (Homo sapiens) (UniProt O15297); experiment: RapidFire Mass Spectrometry qHTS Assay for Modulators of WT P53-Induced Phosphatase 1 (WIP1) (AID 1347424);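 also: amount of dephosphorylated VEPPL-S-QETFS peptide product formed by WIP1; series mostly up to about 63 µM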
Outline: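 WIP1 (10 nM final) was preincubated 1 h at room temperature with compounds in Tris-HCl pH 7.5, 30 mM MgCl2, TCEP, EGTA, BSA; 2 uM VEPPL-pS-QETFS phosphopeptide was added for 5 min, quenched with formic acid, and dephosphorylated product quantified by RapidFire MS.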

[3] = Primary qHTS for inhibitors of La Crosse Virus (LACV) - induced cell death in SH-SY5Y cells (AID 1508616);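 also: top concentration of the series differs between compounds; higher means more rescue of cells from virus-induced death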
Outline: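 Readout was luminescence from ATPLite 1step added after a 6-day LACV infection (0.01 MOI) of SH-SY5Y cells that had received pin-transferred compound 24 hr after seeding.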

[4] = biological target: Calcium and integrin-binding protein 1 (Homo sapiens) (UniProt Q99828); experiment: Primary qHTS for Identification of Calcium Integrin Binding Protein 1 (CIB1) Competitor (AID 1508620);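 also: GST tagged CIB1 binding a fluorescein labelled alphaIIb integrin peptide tracer; top concentration of the series differs between compounds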
Outline: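 Fluorescence polarization competition: CIB1-GST (1 uM final) preincubated with compound 15 min at room temperature, then FITC-labeled alphaIIb peptide (100 nM final) added for another 15 min. Polarization read at Ex 480/Em 540.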

[5] = A High-Content qHTS Against Drug Library for the Identification of Small Molecules that Inhibit DYT1 Early Onset Primary Dystonia-Associated Cell Pathology (AID 1645839; calls by dose curve; also: series mostly up to about 46 µM)
Outline: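 Readout: %pathology, the punctate EGFP-TorsinA distribution from imaging, as the primary channel and cell count as the toxicity counterscreen. HEK293 Flp-In cells expressing delE TorsinA were induced with tetracycline and treated with compound for 48 h.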

[6] = biological target: Protein phosphatase 1D (Homo sapiens) (UniProt O15297); experiment: Rhodamine-PBP qHTS Assay for Modulators of WT P53-Induced Phosphatase 1 (WIP1) (AID 1347425)
Outline: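 WIP1 (5 nM final) was preincubated with compound for 1 hour at room temperature. It then dephosphorylated 10 uM VEPPL-pS-QETFS peptide in Tris-HCl pH 7.5 with 30 mM MgCl2. Released Pi was detected by 10 uM Rh-PBP fluorescence (ex 525/em 598 nm) read at 1-min intervals for 11 min, as delta f1 - f0.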

[7] = Primary qHTS for small molecule stabilizers of the endoplasmic reticulum resident proteome: Secreted ER Calcium Modulated Protein (SERCaMP) assay (AID 1508630)
Outline: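 GLuc-SERCaMP-expressing SH-SY5Y cells, pretreated 16 h with compound, are challenged with thapsigargin to empty ER calcium stores; after 4 h, coelenterazine is added directly to the medium and luminescence is imaged.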

[8] = Confirmatory qHTS for small molecule stabilizers of the endoplasmic reticulum resident proteome: Secreted ER Calcium Modulated Protein (SERCaMP) assay (AID 1508628);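 also: SH-SY5Y cells given compound 16 h then thapsigargin 100 nM for 4 h; series mostly up to about 76 µM; nearly all actives have a fitted effect of over 40% in size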
Outline: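 We seeded SH-SY5Y-GLuc-SERCaMP cells, added compounds (three concentrations in the primary run, eleven up to 76.6 uM in confirmation), incubated 16 h, depleted ER calcium with thapsigargin, and read luciferase 4 h later.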

[9] = qHTS to identify inhibitors of the type 1 interferon - major histocompatibility complex class I in skeletal muscle: primary screen against the NCATS Mechanism Interrogation Plate v5.0 (MIPE) Libary (AID 1347411); also: nearly all actives have a fitted effect of over 65% in size
Outline: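 Cells were genome-edited human myoblasts carrying a HiBit tag on endogenous HLA-B. They were treated with IFN-beta (4.0 ng/ml) and titrated compounds (top 46 uM) for 24 hrs before lytic HiBiT detection.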

Measured: Potency

Sequence of Protein phosphatase 1D (Homo sapiens) (O15297 whole entry, looked up): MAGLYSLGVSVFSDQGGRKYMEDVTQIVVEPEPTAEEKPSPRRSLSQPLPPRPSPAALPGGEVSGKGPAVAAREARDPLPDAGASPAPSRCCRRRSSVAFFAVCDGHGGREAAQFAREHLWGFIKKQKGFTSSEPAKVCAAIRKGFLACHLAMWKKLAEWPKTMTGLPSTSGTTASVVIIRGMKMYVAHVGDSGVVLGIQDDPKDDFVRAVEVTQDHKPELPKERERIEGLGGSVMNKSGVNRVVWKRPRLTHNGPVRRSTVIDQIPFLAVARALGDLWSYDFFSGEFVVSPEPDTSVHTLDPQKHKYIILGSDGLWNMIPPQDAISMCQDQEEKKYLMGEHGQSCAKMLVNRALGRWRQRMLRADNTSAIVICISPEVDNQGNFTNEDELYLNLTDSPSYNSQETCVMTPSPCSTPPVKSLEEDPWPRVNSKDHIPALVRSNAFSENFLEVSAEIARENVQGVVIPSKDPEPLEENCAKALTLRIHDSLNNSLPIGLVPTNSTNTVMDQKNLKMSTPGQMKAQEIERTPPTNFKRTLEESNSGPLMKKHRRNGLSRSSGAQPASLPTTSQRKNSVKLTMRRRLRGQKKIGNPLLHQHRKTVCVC
Sequence of Calcium and integrin-binding protein 1 (Homo sapiens) (Q99828 whole entry, looked up): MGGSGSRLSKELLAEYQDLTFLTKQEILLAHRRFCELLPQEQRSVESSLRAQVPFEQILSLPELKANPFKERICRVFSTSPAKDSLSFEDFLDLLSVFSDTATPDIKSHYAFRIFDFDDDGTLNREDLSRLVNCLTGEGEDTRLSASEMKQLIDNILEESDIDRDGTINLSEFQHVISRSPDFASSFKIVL

CCc1cc(S(=O)(=O)O)c2cc(C(C)C)cccc1-2
inactive: [1] | [2] | [3] | [4] | [5]

O=C(O)Cn1c(=O)n(Cc2ccc(Br)cc2F)c(=O)c2ccc(Cl)cc21
inactive: [1] | [2] | [3] | [4] | [5]

CC(=O)N(CC(=O)N(C)C)c1ccccc1
inactive: [1] | [6] | [3] | [4] | [7] | [5]

CC(C)(C)C(=O)OCOC(=O)C1N2C(=O)CC2S(=O)(=O)C1(C)C (centres undefined)
inactive: [1] | [2] | [3] | [5]

COC(=O)/C=C(/C)N
inactive: [1] | [2] | [3] | [4] | [7] | [5]

CN(CC1(C)CCCO1)S(=O)(=O)c1ccc(Cl)c(S(N)(=O)=O)c1 (centres undefined)
inactive: [1] | [6] | [3] | [4] | [7] | [5]

CC(C)(C)c1ccc(C(=O)CCCCl)cc1
inactive: [1] | [2] | [3] | [7] | [5]

CC(=O)Nc1ccn(C2COC(COC(=O)c3ccccc3)O2)c(=O)n1 (centres undefined)
inactive: [1] | [6] | [4] | [5]

CCN(CC)CCOc1ccc(/C(=C(\Cl)c2ccccc2)c2ccccc2)cc1
inactive: [2] | [6] | [3] | [4]

c1ccc(C(O[C@H]2CCCN(CCc3ccc4c(c3)OCO4)C2)c2ccccc2)cc1
inactive: [1] | [3] | [4] | [7]

CO/N=C(\C(=O)O)c1csc(NC(=O)CCl)n1
inactive: [1] | [6] | [3] | [4] | [5]

O=C(c1ccccc1)c1ccccc1
inactive: [1] | [6] | [3] | [4] | [5]

C/C(=C(/OCCOc1ccc(Cl)cc1)c1ccc(Cl)cc1Cl)n1ccnc1
inactive: [2] | [6] | [3] | [4]

Cc1nc(N)nc(N)c1-c1ccc(Cl)c(Cl)c1
inactive: [2] | [6] | [3] | [4] | [7]

Cn1cc(S(C)=O)c(=O)c2ccc(F)cc21 (centres undefined)
inactive: [1] | [6] | [4]

C[C@@H](O[C@H]1OCCN(Cc2n[nH]c(=O)[nH]2)[C@H]1c1ccc(F)cc1)c1cc(C(F)(F)F)cc(C(F)(F)F)c1
inactive: [1] | [3] | [4]

CCCCCC[C@@H](CCC)C(=O)O
inactive: [1] | [6] | [4] | [7] | [5]

CCOC(=O)C(O)c1ccccc1 (centres undefined)
inactive: [1] | [6] | [3] | [4] | [5]

CCCCCOc1ccccc1/C(=C\SC)n1ccnc1
inactive: [2] | [6] | [3] | [4] | [7]

CC(=O)N(CC(O)CO)c1c(I)c(C(=O)NCCO)c(I)c(C(=O)NCC(O)CO)c1I (centres undefined)
inactive: [1] | [6] | [3] | [4] | [7] | [5]

Cc1oc(-c2ccccc2)nc1CCC(=O)c1ccc(CC2SC(=O)NC2=O)cc1 (centres undefined)
inactive: [1] | [4] | [7]

O=C1NC2CCCCN2C12CCN(CCCN1c3ccccc3CCc3ccc(Cl)cc31)CC2 (centres undefined)
inactive: [2] | [6] | [3] | [4]

Nc1cccc2c(N)cccc12
inactive: [1] | [8]

CC(C(=O)O)c1ccc(/C=C2\CCCCC2=O)cc1 (centres undefined)
inactive: [1] | [6] | [7] | [5]

CNC(=O)c1cnn(-c2nc(N)c3ncn([C@@H]4O[C@H](CO)[C@@H](O)[C@H]4O)c3n2)c1
inactive: [1] | [6] | [3] | [7]

CCCCOC(=O)CCCCCCCCC(=O)OCCCC
inactive: [1] | [3] | [4] | [5]

CN(C)CCOC(c1ccccc1)c1ccc(Br)cc1 (centres undefined)
inactive: [2] | [6] | [3] | [4]

CCc1cccc2c(CCO)c[nH]c12
inactive: [1] | [6] | [3] | [4] | [5]

COc1ccc(OC(=O)N(CC(=O)O)Cc2ccc(OCCc3nc(-c4ccccc4)oc3C)cc2)cc1
inactive: [1] | [3] | [4] | [7]

OCc1c[nH]c2ccccc12
inactive: [1] | [3] | [4]

CCOC(=O)OCC/C(SC(=O)OCC)=C(\C)N(C=O)Cc1cnc(C)nc1N
inactive: [1] | [6] | [3] | [7] | [5]

CSc1ccc(/C=C2/C(C)=C(CC(=O)O)c3cc(F)ccc32)cc1
inactive: [1] | [3]

C[C@@]12CCC[C@H]1[C@@H]1CC[C@H]3C[C@@H](O)CC[C@]3(C)[C@H]1CC2
inactive: [1] | [6] | [3] | [4] | [7] | [5]

CO/N=C(/C(=O)N[C@@H]1C(=O)N2C(C(=O)OCOC(=O)C(C)(C)C)=C(C)CS[C@H]12)c1csc(N)n1
inactive: [1] | [6] | [3] | [4] | [5]

CCC1=C[C@@H]2CN(C1)Cc1c([nH]c3ccccc13)[C@@](C(=O)OC)(c1cc3c(cc1OC)N(C)[C@H]1[C@@](O)(C(=O)OC)[C@H](OC(C)=O)[C@]4(CC)C=CCN5CC[C@]31[C@@H]54)C2
inactive: [9] | [3] | [4] | [7]
